What all share (settings): incubation time: 27 h, anaerobic, 37 °C
The subject of test [1] is Clostridium sporogenes DSM 1664. Briefly: growth (OD595) fold change vs plate DMSO controls (fold change (ratio)); higher = more growth. The method in brief:
(§1)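 Anaerobic 27 h, 37 °C mGAM 96-well cultures were shaken, then read for absorbance at 595 nm. Values were blank-subtracted and corrected for compound background using 20 µM compound solutions in water. A calibration factor of 5 converted them to OD. Growth is the fold change versus the median of plate DMSO controls. Fold changes above 1.5 were set to NA, and values are the mean of 2 biological replicates.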

For test [2], the system named is Escherichia coli IAI1. The test is described as above. The essentials: as §1
For test [3], the system named is Klebsiella aerogenes DSM 30053. Described as above. The method in brief: as §1
Test [4] deals with Ruminococcus gnavus DSM 108212. The test is described as above. The essentials:
as §1

The test system of test [5] is Klebsiella aerogenes DSM 30053. Briefly: fold change of Histamine concentration vs plate DMSO controls (fold change (ratio)); higher = more amine produced, active = hit call of the paper (significant change in both replicates, either direction). The method in brief:
(§2)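 Anaerobic mGAM cultures of four gut bacterial strains were grown at 37 °C for 27 h in 80 µL wells, starting at OD 0.1 before 1:1 dilution. Compounds were at 20 µM final (sweeteners 50 µM). Whole cultures were extracted with cold acetonitrile/methanol containing 0.1% formic acid and centrifuged. Amines were quantified by LC–triple-quadrupole MS (dynamic MRM) against external calibration curves and drift-corrected within batch. Each value is the fold change versus plate DMSO controls, averaged over 2 biological replicates.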

In test [6] the test system is Clostridium sporogenes DSM 1664. Briefly: fold change of Tryptamine concentration vs plate DMSO controls (fold change (ratio)); higher = more amine produced, active = hit call of the paper (significant change in both replicates, either direction). The method in brief:
as §2

The subject of test [7] is Ruminococcus gnavus DSM 108212. Described as above. The method in brief:
as §2

Test [8] deals with Escherichia coli IAI1. Briefly: fold change of Putrescine concentration vs plate DMSO controls (fold change (ratio)); higher = more amine produced, active = hit call of the paper (significant change in both replicates, either direction). The essentials: as §2
For test [9], the system named is Klebsiella aerogenes DSM 30053. Described as above. The method in brief:
as §2

The test system of test [10] is Escherichia coli IAI1. Briefly: fold change of Cadaverine concentration vs plate DMSO controls (fold change (ratio)); higher = more amine produced, active = hit call of the paper (significant change in both replicates, either direction). The essentials:
as §2

Test [11] has as its system Klebsiella aerogenes DSM 30053. The test is described as above. The method in brief:
as §2

Test [12] concerns Ruminococcus gnavus DSM 108212. The experiment in a line: fold change of 2-Phenylethylamine concentration vs plate DMSO controls (fold change (ratio)); higher = more amine produced, active = hit call of the paper (significant change in both replicates, either direction). The essentials: as §2

Structures can show the parent of a compound that is named as a salt.

These results are taken from the supplement of paper PMC12494721.

`CC(=O)OCC(=O)[C@@]1(OC(C)=O)[C@@H](C)C[C@H]2[C@@H]3C[C@H](F)C4=CC(=O)C=C[C@]4(C)[C@@]3(F)[C@@H](O)C[C@@]21C` [Diflorasone Diacetate] (20 µM): the growth in [1] was determined as 1.05; in the test with Escherichia coli IAI1 [2] it was 0.996; in [3] it was 0.978; in [4], 0.993. In [5], the “fold change of Histamine concentration” value is 1.03 (inactive). Further, the “fold change of Tryptamine concentration” value in test [6] was 1.03 (inactive); in test [7], 1.01 (inactive). The “fold change of Putrescine concentration” value was 0.969 (inactive) with Escherichia coli IAI1 [8] and 1.01 (inactive) in test [9]. The “fold change of Cadaverine concentration” value in the test with Escherichia coli IAI1 [10] was 1.02 (inactive); in test [11], 0.989 (inactive). For the same molecule, the “fold change of 2-Phenylethylamine concentration” value in test [12] is 0.978 (inactive).

Turning to `CC1(C)S[C@@H]2[C@H](NC(=O)[C@H](N)c3ccccc3)C(=O)N2[C@H]1C(=O)OC1OC(=O)c2ccccc21` (some centres not stated) [Talampicillin hydrochloride] (20 µM), the growth in test [1] was found to be 0; in the test on Escherichia coli IAI1 [2], 0.00609; in test [3], 0.378; in test [4] it was 0.146. Further, the “fold change of Histamine concentration” value in test [5] was 0.797 (active). Besides, the “fold change of Tryptamine concentration” value is 0.0102 (active) in test [6] and 0.0823 (active) in test [7]. Moreover, the figures for the “fold change of Putrescine concentration” value (in the test with Escherichia coli IAI1 [8]; in [9]) were 0.252 (active) and 0.971 (inactive), respectively. The “fold change of Cadaverine concentration” value was 0.867 (inactive) with Escherichia coli IAI1 [10] and 1.13 (inactive) in test [11]. For the same molecule, the “fold change of 2-Phenylethylamine concentration” value in test [12] is 0.0586 (active).

In the case of `CCn1cc(C(=O)O)c(=O)c2cc(F)c(N3CCNC(C)C3)c(F)c21` (configuration not stated) [Lomefloxacin hydrochloride] (20 µM), the growth in test [1] was determined as 0.0338; in the test with Escherichia coli IAI1 [2], 0.0575; in [3], 0.252; in test [4] it was 1.01. Besides, in test [5], the “fold change of Histamine concentration” value is 0.0674 (active). In addition, the “fold change of Tryptamine concentration” value is 0.0603 (active) in [6] and 1.03 (inactive) in test [7]. Besides, the “fold change of Putrescine concentration” value with Escherichia coli IAI1 [8] is 0.781 (active); in test [9], 0.627 (active). Further, the “fold change of Cadaverine concentration” value in the test on Escherichia coli IAI1 [10] is 0.166 (active); in [11] it was 0.981 (inactive). The “fold change of 2-Phenylethylamine concentration” value in [12] is 1.03 (inactive).

As to `CN(CCCCCCCCCCN(C)C(=O)Oc1cccc([N+](C)(C)C)c1)C(=O)Oc1cccc([N+](C)(C)C)c1` [Demecarium bromide] (20 µM), the growth in test [1] is 0.744; with Escherichia coli IAI1 [2], 0.974; in test [3], 1.04; in test [4], 0.614. Further, the “fold change of Histamine concentration” value in test [5] is 0.986 (inactive). The entries for the “fold change of Tryptamine concentration” value in test [6] and in [7] were 0.871 (inactive) and 1.06 (inactive), respectively. For the same molecule, the “fold change of Putrescine concentration” value in the test with Escherichia coli IAI1 [8] is 0.987 (inactive); in test [9], 1.01 (inactive). Moreover, the “fold change of Cadaverine concentration” value in the test with Escherichia coli IAI1 [10] is 1.03 (inactive); in test [11], 1.01 (inactive). Further, the “fold change of 2-Phenylethylamine concentration” value in test [12] was 1.06 (inactive).

Turning to `OC(CNCC(O)C1CCc2cc(F)ccc2O1)C1CCc2cc(F)ccc2O1` (configuration not stated) [Nebivolol hydrochloride] (20 µM), the growth was found to be 1.15 in [1], 0.992 in the test on Escherichia coli IAI1 [2], 0.992 in test [3] and 0.785 in test [4]. Moreover, in [5], the “fold change of Histamine concentration” value was 1.03 (inactive). Also, the results for the “fold change of Tryptamine concentration” value in test [6] and in [7] were 0.94 (inactive) and 0.882 (inactive), respectively. The “fold change of Putrescine concentration” value was 1.03 (inactive) with Escherichia coli IAI1 [8] and 1.01 (inactive) in [9]. Moreover, the “fold change of Cadaverine concentration” value in the test with Escherichia coli IAI1 [10] is 0.955 (inactive); in test [11], 0.998 (inactive). The “fold change of 2-Phenylethylamine concentration” value in [12] is 0.879 (inactive).

For the molecule `O=C(CCCN1CCC(O)(c2ccc(Cl)cc2)CC1)c1ccc(F)cc1` [Haloperidol] (20 µM), the growth amounted to 0.929 in [1], 0.6 with Escherichia coli IAI1 [2], 0.574 in test [3] and 0.802 in test [4]. Besides, the “fold change of Histamine concentration” value in [5] was 1.06 (inactive). Further, the “fold change of Tryptamine concentration” value in test [6] is 1.05 (inactive); in test [7], 0.96 (inactive). Further, the “fold change of Putrescine concentration” value with Escherichia coli IAI1 [8] is 1.03 (inactive); in test [9], 1 (inactive). For the same molecule, the entries for the “fold change of Cadaverine concentration” value (in the test with Escherichia coli IAI1 [10]; in test [11]) were 0.864 (inactive) and 0.992 (inactive), respectively. Besides, the “fold change of 2-Phenylethylamine concentration” value in test [12] is 0.965 (inactive).
